A short description of assay [1]: Viability qHTS for spleen associated tyrosine kinase inhibitor (SYKi) naive MV4-11 cells (AID 1963823). Further: nearly all actives have a fitted effect of over 40% in size. As to conditions: MV4-11 AML viability, CellTiter-Glo luminescence, 72 h; series mostly up to 45 µM. The gist of the method: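 Read-out: CellTiter-Glo luminescence. Exposure: 72 hr, 37 C, 5% CO2, 95% humidity. Cells: MV4-11 without SYK inhibitor history, 500/well, qHTS format.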

Assay [2] is described as follows: Viability qHTS for spleen associated tyrosine kinase inhibitor (SYKi) drug resistant MV4-11 cells (AID 1963824). Further: nearly all actives have a fitted effect of over 35% in size. As to conditions: SYKi-resistant MV4-11 viability, CellTiter-Glo, 72 h; series mostly up to 45 µM. The gist of the method: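 SYK-inhibitor-resistant MV4-11 AML cells were seeded at 500 per well onto compound and cultured 72 hours (37 °C, 5% CO2). CellTiter-Glo was then added, and after 10 min at room temperature, luminescence gave viability.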
For orientation: qHTS replaces the single test concentration by a dilution series.

Data on 23 compounds can be found in PubChem BioAssay (NCATS).

Results filed as inconclusive are left out. A number with no mark means an inactive call. Active and inactive are the calls of the source. The call rests on the fitted dose curve; in most records, active means well fitted cell-killing curve with a large enough effect; inconclusive means small, poorly fitted or top-dose-only effect, or effect the other way; inactive means no such curve, though single readings can be large or run the other way.
Potency means the concentration at half of the fitted maximal effect.

Regarding `C[C@@H]1O[C@@H](O[C@@H]2[C@@H](O)[C@@H](O[C@]3(CO)O[C@H](CO)[C@@H](O)[C@@H]3OC(=O)/C=C/c3ccc(O)cc3)O[C@H](CO)[C@H]2OC(=O)/C=C/c2ccc(O)cc2)[C@H](O)[C@H](O)[C@H]1O[C@@H]1O[C@@H](C)[C@H](O[C@@H]2OC[C@](O)(CO)[C@H]2O)[C@@H](O)[C@H]1O`, in assay [1], the viability (% of control) is 90% [at 9.25 µM]. Further, in assay [2], the viability, % of control was 102% [at 9.25 µM].
As for `O=C(OC1C=C(CO)C2C(OC3OC(CO)C(O)C(O)C3O)OC=CC12)c1ccc(O)cc1` (stereo unspecified), the Potency result in assay [1] and in assay [2] was “inactive” throughout.
On to `COC(=O)C1=CO[C@@H](O[C@@H]2O[C@H](CO)[C@@H](O)[C@H](O)[C@H]2O)[C@H]2[C@@H]1C=C[C@]21C=C([C@H](C)OC(=O)/C=C/c2ccc(O[C@@H]3O[C@H](CO)[C@@H](O)[C@H](O)[C@H]3O)cc2)C(=O)O1`, for which the Potency result in assay [1] and in assay [2] was “inactive” each time.
For `CC1(C)C[C@@H]2[C@H](C1)[C@@]1(C)C[C@]13C(O)OC[C@]3(O)[C@H]2O` (stereo partly specified), the Potency result in assay [1] and in assay [2] was “inactive” each time.
As for `CN(Cc1ccc(C(=O)O)cc1)c1ccc(OCc2c(-c3c(Cl)cccc3Cl)noc2C2CC2)nc1C(F)(F)F`, the Potency was 20.6 µM (active) in assay [1] and 16.4 µM (active) in assay [2].
Consider `CC1(C)CC[C@]2(C(=O)O)CC[C@]3(C)C(=CCC4[C@@]5(C)CC[C@H](O[C@@H]6O[C@H](C(=O)O)[C@@H](O)[C@H](O)[C@H]6O)C(C)(CO)C5CC[C@]43C)C2C1` (stereo partly specified), for which the Potency entry in assay [1] and in assay [2] was “inactive” throughout.
Regarding `N#CC1C(=O)N=C(c2cc(Cl)ccc2O)C=C1c1cc(OCc2ccccc2)cc(OCc2ccccc2)c1` (stereo unspecified), the Potency result in assay [1] and in assay [2] was “inactive” in each case.
As for `CC1=C(C)C(=O)OC(C(C)(O)C2CCC3C4CC=C5CC(OC6OC(COC7OC(CO)C(O)C(O)C7O)C(O)C(O)C6O)CC(O)C5(C)C4CCC32C)C1` (stereo unspecified), the Potency result in assay [1] and in assay [2] was “inactive” each time.
Take `COc1cc(CO)ccc1O[C@@H]1O[C@H](CO)[C@@H](O)[C@H](O)[C@H]1O`: the Potency entry in assay [1] and in assay [2] was “inactive” each time.
For `COc1ccccc1OCCNCC(O)CCOc1cccc2[nH]c3ccccc3c12` (stereo unspecified), the Potency in assay [1] and in assay [2] was 9.2 µM (active) in each case.
Regarding `COc1cc(CCc2ccc(OCC=C(C)C)cc2)cc(OC)c1OC`, the Potency in assay [1] is 14.3 µM (active); in assay [2] it was 5.7 µM (active).
Taken in the same sequence, the figures for `CC(=O)OC[C@]12[C@H](OC(C)=O)C(=O)[C@@H]3[C@@H](OC(C)=O)[C@@]14O[C@@]3(C)COC(=O)c1cccnc1[C@@H](C)[C@H](C)C(=O)O[C@@H]([C@H](O)[C@@H]2OC(C)=O)[C@]4(C)O` were “inactive” and “inactive”.
Turning to `CC(=O)OCC1=C[C@@H]2OC(=O)C3=CO[C@@H](O[C@@H]4O[C@H](CO)[C@@H](O)[C@H](O)[C@H]4O)[C@H]1[C@@H]32`, the Potency entry in assay [1] and in assay [2] was “inactive” in each case.
As for `O=c1cc(-c2cccc(O)c2)oc2c(O)c(O)ccc12`, the Potency in assay [1] is 14.6 µM (active); in assay [2], 16.4 µM (active).
Turning to `CC(=O)N[C@H](Cc1ccc(O)cc1)C(=O)N[C@H](CCCN=C(N)N)C(=O)N[C@H](Cc1ccccc1)C(N)=O`, the Potency entry in assay [1] and in assay [2] was “inactive” each time.
Take `CC1(C)C[C@H]2C=C(C=O)[C@]3(C(=O)O)C[C@]3(C)[C@H]2C1`: the Potency entry in assay [1] and in assay [2] was “inactive” throughout.
Turning to `O=C(O)c1ccnc2cc(C(OCC3CCC(F)(F)CC3)c3ccccc3Cl)[nH]c12` (stereo unspecified), the Potency entry in assay [1] and in assay [2] was “inactive” throughout.
Take `CC1(C(=O)Nc2ccc(F)nc2)CCCN1c1nc(Nc2cc(C3CC3)[nH]n2)c2cccn2n1` (stereo unspecified): the Potency in assay [1] is 1.46 µM (active); in assay [2], 1.64 µM (active).
For `CCC(NC(=O)CC(NC(=O)C(CO)NC(=O)C(CC)NC(=O)c1ccc[nH]1)c1ccccc1)C(=O)O` (stereo unspecified) the same measures were “inactive” and “inactive”.
Regarding `N#CC1C(=O)Nc2scc(-c3ccc(-c4ccccc4O)cc3)c2C1=O` (stereo unspecified), the Potency entry in assay [1] and in assay [2] was “inactive” throughout.
`CC(C)CCC1(O)C(=O)C(C)(C)C(O[C@@H]2O[C@H](CO)[C@@H](O)[C@H](O)[C@H]2O)C(C)(C)C1O` (stereo partly specified): the Potency result in assay [1] and in assay [2] was “inactive” each time.
On to `CC(C)C[C@@H](N)C(=O)N[C@H]1C(=O)N[C@@H](CC(N)=O)C(=O)N[C@H]2C(=O)N[C@H]3C(=O)N[C@H](C(=O)N[C@H](C(=O)O)c4cc(O)cc(O)c4-c4cc3ccc4O)[C@H](O)c3ccc(c(Cl)c3)Oc3cc2cc(c3O[C@@H]2O[C@H](CO)[C@@H](O)[C@H](O)[C@H]2O[C@H]2C[C@](C)(N)[C@H](O)[C@H](C)O2)Oc2ccc(cc2Cl)[C@H]1O`, for which the Potency entry in assay [1] and in assay [2] was “inactive” in each case.
`CC(C)=CCC[C@](C)(O[C@@H]1O[C@H](CO)[C@@H](O)[C@H](O)[C@H]1O)[C@H]1CC[C@]2(C)[C@@H]1[C@H](O)CC1[C@@]3(C)CC[C@H](O)C(C)(C)C3[C@@H](O[C@@H]3O[C@H](CO)[C@@H](O)[C@H](O)[C@H]3O)C[C@]12C` (stereo partly specified): the Potency entry in assay [1] and in assay [2] was “inactive” each time.
